Screening results (PubChem)
ELG1 DNA repair: qHTS screen for small molecules that inhibit ELG1-dependent DNA repair in human embryonic kidney (HEK293T) cells expressing luciferase-tagged ELG1; 330,000 compounds, 2.3% hits; HEK293T ELG1-luciferase reporter, luminescence, 16 h; DNA damage induced by 5-fluorouridine; Potency, µM (doses to about 46.1 µM), for the others: at the top dose activity change, negative = inhibition, most hits filed as inhibitors; AID 504467, 2011; note: potency is the fitted concentration of half-maximal effect; % is set by controls: 0 for no effect and ±100 for the full control effect; nearly all actives have a fitted effect of over 55% in size
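Luminescence from the luciferase reporter, measured 30 min after ONE-Glo reagent at room temperature, was the read-out. Beforehand, 2,000 cells per well were exposed for 16 hr at 37 °C to 5-fluorouridine together with compound or vehicle.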
Giardia killer: Small Molecules that selectively kill Giardia lamblia: qHTS; Giardia lamblia trophozoite viability; activity change, % at 7.66 µM, hits read low; 340,000 compounds, 0.15% hits; AID 540267, 2011; in the data active = activity change below about -80%; inconclusive = between about -30% and that limit;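 note: parasites exposed to compound for two days anaerobically before the ATP read; % is set by controls: 0 for no effect and ±100 for the full control effect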
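Compounds were tested on trophozoites seeded at 100 cells/well and held 48 hrs at 37 deg C anaerobically. An ATP-based luminescent kit measured the remaining live cells.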
TRPV1 agonist: HTS Assay for Compounds that Act as Agonists of the Vanilloid Receptor 1; Transient receptor potential cation channel subfamily V member 1 (Homo sapiens), Q8NER1; TRPV1-expressing cells, Fluo-8 calcium influx, agonist mode; activation, % at 8.33 µM; 320,000 compounds, 0.19% hits; AID 540275, 2011; in the data active = activation above about 80%; inconclusive = between about 30% and that limit; note: 0% is about no effect
Target sequence (Q8NER1 whole entry, looked up): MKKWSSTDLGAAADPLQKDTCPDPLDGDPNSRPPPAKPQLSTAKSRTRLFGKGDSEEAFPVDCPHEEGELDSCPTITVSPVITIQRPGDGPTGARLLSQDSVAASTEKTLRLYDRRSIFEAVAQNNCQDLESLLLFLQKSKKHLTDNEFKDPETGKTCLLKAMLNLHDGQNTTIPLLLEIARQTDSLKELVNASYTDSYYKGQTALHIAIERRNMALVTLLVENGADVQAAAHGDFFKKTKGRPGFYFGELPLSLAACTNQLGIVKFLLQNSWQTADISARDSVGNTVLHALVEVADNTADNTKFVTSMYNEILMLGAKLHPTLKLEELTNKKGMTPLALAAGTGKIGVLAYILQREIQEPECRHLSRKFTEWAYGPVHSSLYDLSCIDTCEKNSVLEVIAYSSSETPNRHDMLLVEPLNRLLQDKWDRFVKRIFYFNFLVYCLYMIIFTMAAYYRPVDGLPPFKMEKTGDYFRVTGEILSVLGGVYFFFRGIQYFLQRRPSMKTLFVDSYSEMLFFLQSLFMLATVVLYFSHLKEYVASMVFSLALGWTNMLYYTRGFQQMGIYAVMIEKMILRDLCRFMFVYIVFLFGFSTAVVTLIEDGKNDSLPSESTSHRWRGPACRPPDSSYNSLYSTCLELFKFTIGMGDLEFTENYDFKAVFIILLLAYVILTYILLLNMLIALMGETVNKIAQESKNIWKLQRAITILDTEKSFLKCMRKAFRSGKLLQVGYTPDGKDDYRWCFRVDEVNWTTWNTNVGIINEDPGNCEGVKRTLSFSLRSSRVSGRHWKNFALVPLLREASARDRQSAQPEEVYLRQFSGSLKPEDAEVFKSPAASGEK
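Fluo-8 calcium influx in TRPV1-expressing cells, kinetic read (ex 480/em 520 nm). Compound added and read 3 min for agonist activity, followed by capsaicin at EC20 final and 2 min further read for enhancement.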
FUS suppressor: qHTS for Suppressors of FUS Proteinopathy: Primary screen using FUS-linked yeast assay; S. cerevisiae FUS-expressing, growth rescue, OD600, 24 h; Potency, µM (highest dose often 76.6 µM), hits mostly activators; 390,000 compounds, 0.24% hits;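 note: potency is the fitted concentration of half-maximal effect; plate controls were DMSO vehicle for no effect and reference control for full effect; nearly all actives have a fitted effect of over 55% in size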
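Yeast expressing FUS under galactose induction, OD 0.005 in 2% galactose medium; compounds in a dilution series, 24 h at 30C. Growth rescue by absorbance at 600 nm; CP55940 positive control, DMSO negative.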
TRPV1 potentiator: HTS Assay for Compounds that Act as Potentiators of the Vanilloid Receptor 1; Transient receptor potential cation channel subfamily V member 1 (Homo sapiens), Q8NER1; TRPV1-expressing cells, Fluo-8 calcium influx, capsaicin EC20 potentiation; potentiation, % at 8.33 µM; 320,000 compounds, 0.02% hits; in the data active = potentiation above about 80%; inconclusive = between about 30% and that limit; note: 0% is about no effect
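TRPV1-expressing cells were cultured overnight at 35.5C and loaded with Fluo-8 calcium dye for 40 to 90 min at room temperature. After a 10 s baseline, compound was added and calcium influx was read kinetically for 3 min (ex 480/em 520 nm).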
ELG1 FLuc counter: qHTS screen for small molecules that inhibit ELG1-dependent DNA repair: Hit Confirmation in Cell-Based Luciferin Assay; shares compounds with ELG1 DNA repair; cell-free firefly luciferase luminescence counter-screen, ViewLux; Potency, µM (series often up to 46.1 µM), for inactives: top-dose activity change, negative = inhibition, usual class: inhibitors; 350 compounds, 3% hits; AID 624247, 2012; note: potency is the fitted concentration of half-maximal effect; % is set by controls: 0 for no effect and ±100 for the full control effect
ELG1 Luc conf: HTS assay for small molecules that inhibit ELG1-dependent DNA repair in human embryonic kidney (HEK293T) cells expressing luciferase-tagged ELG1: Hit Confirmation; Potency, µM (doses to about 46.1 µM), inactives show top-dose activity change, negative = inhibition, hits mostly inhibitors; AID 624248, 2012; 670 compounds, 68% hits; HEK293T ELG1-luciferase levels, luminescence; cells co-treated with 5-fluorouridine; shares compounds with ELG1 DNA repair; note: potency is the fitted concentration of half-maximal effect; % is set by controls: 0 for no effect and ±100 for the full control effect; nearly all actives have a fitted effect of over 55% in size
ELG1 MMS Luc: MMS-stimulated human ELG1 repair inhibition, confirmed; shares compounds with ELG1 DNA repair; HEK293T luciferase-tagged ELG1 level, MMS stimulated; Potency, µM (doses to about 46.1 µM), for the others: at the highest dose activity change, negative = inhibition, actives largely listed as inhibitors; 670 compounds, 53% hits; AID 624249; note: potency is the fitted concentration of half-maximal effect; % is set by controls: 0 for no effect and ±100 for the full control effect; nearly all actives have a fitted effect of over 60% in size
ELG1 5FU viab: qHTS screen for small molecules that inhibit ELG1-dependent DNA repair: Hit Confirmation with 5FU Viability; shares compounds with ELG1 DNA repair; cell viability with 5-FU, ELG1-dependent repair; Potency, µM (titrated, usually from 46.1 µM), for inactives: top-dose activity change, negative = viability loss, actives largely listed as cytotoxic; 670 tested, under 10 active; AID 624250, 2012;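 note: ELG1-luc HEK293T cells cotreated with 5-fluorouridine at 10 µM final; potency is the fitted concentration of half-maximal effect; viability measured 16 h after compound addition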
ELG1 MMS viab: qHTS screen for small molecules that inhibit ELG1-dependent DNA repair: Hit Confirmation with MMS Viability; 670 compounds, 33% hits; Potency, µM (series often up to 46.1 µM), without a hit: top-dose activity change, negative = viability loss, actives largely listed as cytotoxic; Cell viability with MMS, ELG1-dependent DNA repair; shares compounds with ELG1 DNA repair; AID 624251, 2012;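 note: ELG1-luc HEK293T cells co-treated with 10 µM MMS; potency is the fitted concentration of half-maximal effect; viability read 16 h after compound addition; % is set by controls: 0 for no effect and ±100 for the full control effect; nearly all actives have a fitted effect of over 60% in size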
Cell viab unstim: qHTS screen for small molecules that inhibit ELG1-dependent DNA repair: Hit Confirmation with Unstimulated Viability Assay | shares compounds with ELG1 DNA repair | cell viability counter-screen, unstimulated, luminescence | Potency, µM (doses to about 45.9 µM), for inactives: at the highest dose activity change, negative = loss of viability, hits mostly cytotoxic | 900 compounds, 8% hits | AID 624252, 2012;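 note: potency is the fitted concentration of half-maximal effect; compound exposure lasted 16 hours before reading; % is set by controls: 0 for no effect and ±100 for the full control effect; nearly all actives have a fitted effect of over 55% in size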
FLuc enzyme: qHTS screen for small molecules that inhibit ELG1-dependent DNA repair: Hit Confirmation in Biochemical Luciferin Assay; shares compounds with ELG1 DNA repair; purified firefly luciferase, luminescence counter-screen; Potency, µM (doses to about 57.5 µM), for the others: at the top dose activity, negative = inhibition, usual class: inhibitors; 350 compounds, 10% hits; AID 624253, 2012; note: potency is the fitted concentration of half-maximal effect; % is set by controls: 0 for no effect and ±100 for the full control effect
The depositor's hits bear a star; [ ] = another dose, or the depositor's remark. This is a sample that favours compounds with a hit; in the whole collection about 2.3% have one here. Unless noted, calls come from the whole dose curve; as a rule, active = well fitted curve in the direction sought with a large enough effect; inconclusive = small, poorly fitted or top-dose-only effect, or another doubt; inactive = no such curve, though single readings can be large; an effect the other way counts as inactive or inconclusive.

For c1ccc2c(c1)CCN(c1nc(CN3CCOCC3)nc3sc4c(c13)CCCC4)C2 the results were ELG1 DNA repair 10µM*, Giardia killer -3, TRPV1 agonist inconclusive, TRPV1 potentiator -6, ELG1 FLuc counter -11%, ELG1 Luc conf 10µM*, ELG1 MMS Luc inconclusive, ELG1 5FU viab inconclusive, ELG1 MMS viab -19%, Cell viab unstim -20% and FLuc enzyme -2%.
Screening Cc1ccc(NC(=O)c2oc3ccccc3c2NC(=O)c2ccc(F)c(F)c2)cc1 returned FUS suppressor inactive.
O=c1c2ccccc2oc2ccc(-c3ccoc3)cc12 was read as Cell viab unstim inconclusive.
`Cc1ccc(COc2ccc3oc(-c4ccccc4)c(C(=O)O)c3c2)cc1` gave Giardia killer 12, TRPV1 agonist 3, FUS suppressor inactive and TRPV1 potentiator -4.
`COc1ccc(-c2nnc3ccc(SCC(=O)Nc4nc5ccc(C)cc5s4)nn23)cc1OC` gave ELG1 DNA repair inconclusive, Giardia killer -10, TRPV1 agonist -4, FUS suppressor inactive, TRPV1 potentiator 6, ELG1 FLuc counter 2%, ELG1 Luc conf 0.32µM*, ELG1 MMS Luc 4%, ELG1 5FU viab inconclusive, ELG1 MMS viab -2%, Cell viab unstim 28µM* and FLuc enzyme -6%.
For CC(=O)Nc1ccc(NC(=O)C(C)OC(=O)c2ccccc2NS(=O)(=O)c2cccs2)cc1 (stereo not drawn) the results were ELG1 DNA repair -9%, Giardia killer 4, TRPV1 agonist -4, FUS suppressor inactive and TRPV1 potentiator 1.
`O=c1[nH]c(=O)n([C@@H]2C[C@H](O)[C@H](CO)O2)cc1C(F)(F)F` gave ELG1 FLuc counter -9%[28.2 µM], ELG1 Luc conf inconclusive, ELG1 MMS Luc -3%[23.5 µM], ELG1 5FU viab -3%[23.5 µM], ELG1 MMS viab inconclusive, Cell viab unstim 8%[15.7 µM] and FLuc enzyme 5%[35.2 µM].
For COc1ccccc1CNC(=O)C(CC(C)C)NC(=O)C1CCC(C)CC1 (stereo not drawn) the results were ELG1 DNA repair -3%, Giardia killer 1, TRPV1 agonist inconclusive, FUS suppressor inactive and TRPV1 potentiator -19.
Screening O=C(Cn1nnc(-c2ccccc2F)n1)Nc1ccc(Cl)c(Cl)c1 returned FUS suppressor inactive.
Screening Cc1nc2ccc(NC(=O)COc3ccccc3F)cc2s1 returned ELG1 DNA repair inconclusive, Giardia killer 0, TRPV1 agonist -1, FUS suppressor inactive and TRPV1 potentiator 10.
COC(=O)c1ccc(OCC2c3cc(OC)c(OC)cc3CCN2C(C)=O)cc1 (stereo not drawn) was read as ELG1 DNA repair 6.5µM*, Giardia killer -2, TRPV1 agonist 2, FUS suppressor inactive, TRPV1 potentiator -1, ELG1 FLuc counter 29%, ELG1 Luc conf 10µM*, ELG1 MMS Luc inconclusive, ELG1 5FU viab inconclusive, ELG1 MMS viab inconclusive, Cell viab unstim inconclusive and FLuc enzyme -16%.
Cc1cccc(Cc2c(C)nc3nc(SCc4ccccc4C)nn3c2C)c1 was read as FUS suppressor inactive.
COc1ccccc1NC(=O)c1cc2c(CO)cnc(C)c2oc1=Nc1ccc(OC)c(OC)c1 was read as ELG1 DNA repair 2.9µM*, Giardia killer 3, TRPV1 agonist -3, FUS suppressor inactive, TRPV1 potentiator inconclusive, ELG1 Luc conf 0.89µM*, ELG1 MMS Luc inconclusive, ELG1 5FU viab inconclusive, ELG1 MMS viab inconclusive and Cell viab unstim inconclusive.
CC(C)CC(=O)NC1(C(F)(F)F)C(=O)Nc2c1c(=O)[nH]c(=O)n2-c1ccccc1 (stereo not drawn) was read as FUS suppressor inactive.
For O=C(/C=C/C#Cc1cccc(NS(=O)(=O)c2ccccc2)c1)NO the results were Cell viab unstim inconclusive.
Screening Cc1ncoc1C(=O)NC1CCCc2c1cnn2-c1ccc(C(C)(C)C)cc1 (stereo not drawn) returned ELG1 DNA repair 1.3µM*, Giardia killer -11, TRPV1 agonist inconclusive, TRPV1 potentiator -6, ELG1 Luc conf inconclusive, ELG1 MMS Luc 0.79µM*, ELG1 5FU viab -6%, ELG1 MMS viab 0.79µM* and Cell viab unstim 8.9µM*.
